Holding throughout (assay): DAPPL (digital affinity profiling via proximity ligation, sequencing); 10 mM Tris-HCl pH 7.5, 50 mM NaCl, 1 mM DTT, 4% glycerol, room temperature, 30 min; GST-TFs on glutathione beads, 16-mer random dsDNA library, 0.1% formaldehyde crosslink after washing; high values mean tight binding
One test addresses T1, FLI1 (Homo sapiens, UniProt Q01543 1-452).
T1 sequence: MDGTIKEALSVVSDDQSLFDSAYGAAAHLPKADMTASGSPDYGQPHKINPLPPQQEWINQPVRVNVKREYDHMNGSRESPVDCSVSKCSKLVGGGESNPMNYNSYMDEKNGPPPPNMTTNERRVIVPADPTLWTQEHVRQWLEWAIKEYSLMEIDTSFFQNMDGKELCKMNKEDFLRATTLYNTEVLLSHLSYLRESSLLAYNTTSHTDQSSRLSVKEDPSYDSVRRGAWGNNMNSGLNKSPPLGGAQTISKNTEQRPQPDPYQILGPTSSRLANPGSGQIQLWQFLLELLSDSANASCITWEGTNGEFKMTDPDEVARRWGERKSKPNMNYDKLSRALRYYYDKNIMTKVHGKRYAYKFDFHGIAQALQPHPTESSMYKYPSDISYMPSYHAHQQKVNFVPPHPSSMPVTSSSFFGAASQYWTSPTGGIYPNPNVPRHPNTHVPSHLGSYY
The settings on record: protein: recombinant; tags: N-terminal GST; dsDNA, one strand shown. The method, boiled down:
(§1)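 Human transcription factors were made in yeast as GST fusions, captured on glutathione beads and barcoded with DNA. With a tag-only sample included, the pool was incubated with 200 nmole of a random double-stranded 16-mer DNA library in Tris/NaCl/DTT/glycerol buffer at room temperature for 30 min, then crosslinked with 0.1% formaldehyde after washing, ligated by proximity, amplified and sequenced. For binding signal, each hexamer's read frequency for a factor is divided by its frequency for the tag-only sample.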

The target of another test is T2, ELK1 (Homo sapiens, UniProt P19419 1-428).
T2 sequence: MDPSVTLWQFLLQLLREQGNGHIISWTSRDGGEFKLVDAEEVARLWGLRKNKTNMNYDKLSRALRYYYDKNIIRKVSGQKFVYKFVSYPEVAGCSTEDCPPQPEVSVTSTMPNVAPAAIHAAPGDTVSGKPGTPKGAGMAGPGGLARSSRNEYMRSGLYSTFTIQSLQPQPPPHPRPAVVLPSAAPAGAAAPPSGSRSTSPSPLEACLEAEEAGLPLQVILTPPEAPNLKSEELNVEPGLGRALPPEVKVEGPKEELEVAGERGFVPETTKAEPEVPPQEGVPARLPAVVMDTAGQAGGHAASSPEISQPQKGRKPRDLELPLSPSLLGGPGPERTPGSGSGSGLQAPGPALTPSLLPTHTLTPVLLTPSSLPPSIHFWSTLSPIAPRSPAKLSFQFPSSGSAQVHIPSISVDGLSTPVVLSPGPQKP
The following applies: protein: recombinant; tags: N-terminal GST; dsDNA, one strand shown. In outline: as §1

The next test deals with T3, GABPA (Homo sapiens, UniProt Q06546 1-454).
T3 sequence: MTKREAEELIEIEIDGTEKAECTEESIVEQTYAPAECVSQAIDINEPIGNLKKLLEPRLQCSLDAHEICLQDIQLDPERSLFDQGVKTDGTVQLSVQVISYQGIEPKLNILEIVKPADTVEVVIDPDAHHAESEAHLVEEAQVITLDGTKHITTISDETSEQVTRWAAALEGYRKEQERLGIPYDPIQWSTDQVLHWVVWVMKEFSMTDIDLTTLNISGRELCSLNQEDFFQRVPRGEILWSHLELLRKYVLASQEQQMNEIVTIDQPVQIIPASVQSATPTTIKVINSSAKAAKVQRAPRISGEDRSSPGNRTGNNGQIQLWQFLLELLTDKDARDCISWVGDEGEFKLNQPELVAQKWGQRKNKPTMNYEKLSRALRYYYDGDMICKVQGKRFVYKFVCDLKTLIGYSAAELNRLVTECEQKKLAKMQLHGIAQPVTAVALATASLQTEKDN
The following applies: protein: recombinant; tags: N-terminal GST; dsDNA, one strand shown. The method, boiled down: as §1

The target of the next test is T4, ERG (Homo sapiens, UniProt P11308 1-479).
T4 sequence: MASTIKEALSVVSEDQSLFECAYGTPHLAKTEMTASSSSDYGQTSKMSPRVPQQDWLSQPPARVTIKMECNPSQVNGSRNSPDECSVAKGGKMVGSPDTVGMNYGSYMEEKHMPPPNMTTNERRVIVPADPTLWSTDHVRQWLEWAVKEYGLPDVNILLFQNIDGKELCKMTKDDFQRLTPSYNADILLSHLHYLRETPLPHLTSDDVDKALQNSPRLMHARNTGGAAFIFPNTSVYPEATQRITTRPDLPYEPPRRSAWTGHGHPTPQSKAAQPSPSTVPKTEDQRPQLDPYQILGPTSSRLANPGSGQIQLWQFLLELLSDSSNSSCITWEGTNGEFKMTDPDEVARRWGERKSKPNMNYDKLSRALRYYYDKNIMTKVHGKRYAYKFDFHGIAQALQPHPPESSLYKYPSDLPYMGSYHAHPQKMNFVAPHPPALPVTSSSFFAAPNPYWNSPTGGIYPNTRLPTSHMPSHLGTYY
The following applies: protein: recombinant; tags: N-terminal GST; dsDNA, one strand shown. In outline:
as §1

A further test addresses ELF1 (Homo sapiens, UniProt P32519 1-619). The settings on record: protein: recombinant; tags: N-terminal GST; dsDNA, one strand shown. The method, boiled down: as §1
Another test has as its target T5, EHF (Homo sapiens, UniProt Q9NZC4 1-300).
T5 sequence: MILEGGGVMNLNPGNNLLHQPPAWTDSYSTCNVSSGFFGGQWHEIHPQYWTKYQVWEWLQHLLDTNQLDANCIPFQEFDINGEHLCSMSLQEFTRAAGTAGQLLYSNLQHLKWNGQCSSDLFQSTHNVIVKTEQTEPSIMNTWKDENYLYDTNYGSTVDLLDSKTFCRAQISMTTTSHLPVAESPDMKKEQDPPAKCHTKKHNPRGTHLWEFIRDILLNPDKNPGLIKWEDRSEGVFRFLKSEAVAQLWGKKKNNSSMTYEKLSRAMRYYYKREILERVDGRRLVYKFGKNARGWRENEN
The settings on record: protein: recombinant; tags: N-terminal GST; dsDNA, one strand shown. In outline: as §1

The target of another test is SPI1 (Homo sapiens, UniProt P17947 1-270). The settings on record: protein: recombinant; tags: N-terminal GST; dsDNA, one strand shown. The method, boiled down:
as §1

In the next test the target is SPIB (Homo sapiens, UniProt Q01892 1-262). The settings on record: protein: recombinant; tags: N-terminal GST; dsDNA, one strand shown. The method, boiled down: as §1
Another test deals with T6, ELK3 (Homo sapiens, UniProt P41970 1-407).
T6 sequence: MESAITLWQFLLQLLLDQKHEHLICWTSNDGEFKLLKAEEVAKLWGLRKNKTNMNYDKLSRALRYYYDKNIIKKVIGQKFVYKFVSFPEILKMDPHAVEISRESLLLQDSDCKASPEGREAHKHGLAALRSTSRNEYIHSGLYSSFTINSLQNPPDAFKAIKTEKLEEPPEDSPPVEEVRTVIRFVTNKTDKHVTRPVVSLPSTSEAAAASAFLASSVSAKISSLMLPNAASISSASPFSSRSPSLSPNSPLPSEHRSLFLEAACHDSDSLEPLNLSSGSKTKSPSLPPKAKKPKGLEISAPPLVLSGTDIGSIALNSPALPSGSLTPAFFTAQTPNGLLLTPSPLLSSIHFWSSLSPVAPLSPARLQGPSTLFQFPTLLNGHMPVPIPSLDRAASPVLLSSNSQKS
The following applies: protein: recombinant; tags: N-terminal GST; dsDNA, one strand shown. In outline:
as §1

In another test the target is T7, FEV (Homo sapiens, UniProt Q99581 1-238).
T7 sequence: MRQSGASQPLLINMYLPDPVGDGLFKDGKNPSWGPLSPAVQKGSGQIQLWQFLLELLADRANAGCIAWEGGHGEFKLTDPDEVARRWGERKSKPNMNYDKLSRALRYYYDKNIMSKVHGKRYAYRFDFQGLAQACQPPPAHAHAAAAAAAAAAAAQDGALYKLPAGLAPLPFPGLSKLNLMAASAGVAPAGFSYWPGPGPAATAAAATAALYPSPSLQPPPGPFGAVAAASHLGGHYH
The settings on record: protein: recombinant; tags: N-terminal GST; dsDNA, one strand shown. The method, boiled down:
as §1

A further test has as its target ETV5 (Homo sapiens, UniProt P41161 1-510). The following applies: protein: recombinant; tags: N-terminal GST; dsDNA, one strand shown. In outline: as §1
The target in another test is HSF1 (Homo sapiens, UniProt Q00613 1-529). The following applies: protein: recombinant; tags: N-terminal GST; chain copies: 3; dsDNA, one strand shown. In outline:
as §1

The target in another test is T8, SPIC (Homo sapiens, UniProt Q8N5J4 1-248).
T8 sequence: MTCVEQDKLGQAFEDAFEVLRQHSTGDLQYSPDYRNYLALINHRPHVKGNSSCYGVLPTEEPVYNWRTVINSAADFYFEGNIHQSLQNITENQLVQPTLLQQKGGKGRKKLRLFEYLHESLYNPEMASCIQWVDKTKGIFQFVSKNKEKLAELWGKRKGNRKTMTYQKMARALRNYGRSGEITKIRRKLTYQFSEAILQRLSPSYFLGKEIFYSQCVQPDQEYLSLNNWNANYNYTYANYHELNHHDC
The settings on record: protein: recombinant; tags: N-terminal GST; dsDNA, one strand shown. In outline:
as §1

In another test the target is ELF4 (Homo sapiens, UniProt Q99607 1-663). The settings on record: protein: recombinant; tags: N-terminal GST; dsDNA, one strand shown. In outline: as §1
Another test addresses T9, ELK4 (Homo sapiens, UniProt P28324-2 1-405).
T9 sequence: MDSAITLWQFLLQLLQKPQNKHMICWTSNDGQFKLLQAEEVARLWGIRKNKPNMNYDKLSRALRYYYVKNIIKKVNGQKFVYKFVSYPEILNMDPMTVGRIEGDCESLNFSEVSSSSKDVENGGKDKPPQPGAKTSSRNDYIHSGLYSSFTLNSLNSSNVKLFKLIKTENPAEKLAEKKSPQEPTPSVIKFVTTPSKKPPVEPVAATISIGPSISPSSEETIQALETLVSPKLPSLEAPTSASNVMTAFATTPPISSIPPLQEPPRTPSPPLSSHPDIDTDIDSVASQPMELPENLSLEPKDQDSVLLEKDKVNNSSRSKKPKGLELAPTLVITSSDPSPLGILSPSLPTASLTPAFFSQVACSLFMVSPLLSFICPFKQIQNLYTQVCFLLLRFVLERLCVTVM
The following applies: protein: recombinant; tags: N-terminal GST; dsDNA, one strand shown. In outline:
as §1

A further test addresses T10, ETV2 (Homo sapiens, UniProt O00321 1-342).
T10 sequence: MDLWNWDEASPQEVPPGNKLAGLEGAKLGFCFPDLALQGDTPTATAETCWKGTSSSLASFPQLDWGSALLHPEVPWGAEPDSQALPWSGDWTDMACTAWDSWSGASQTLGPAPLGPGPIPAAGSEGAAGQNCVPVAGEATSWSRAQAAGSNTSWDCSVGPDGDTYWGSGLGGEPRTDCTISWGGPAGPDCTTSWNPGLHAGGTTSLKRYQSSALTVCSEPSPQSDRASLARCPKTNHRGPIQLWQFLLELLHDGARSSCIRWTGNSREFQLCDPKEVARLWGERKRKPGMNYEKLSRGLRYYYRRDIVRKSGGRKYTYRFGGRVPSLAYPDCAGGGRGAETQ
The following applies: protein: recombinant; tags: N-terminal GST; dsDNA, one strand shown. In outline: as §1

The target of the next test is T11, ELF3 (Homo sapiens, UniProt P78545 1-371).
T11 sequence: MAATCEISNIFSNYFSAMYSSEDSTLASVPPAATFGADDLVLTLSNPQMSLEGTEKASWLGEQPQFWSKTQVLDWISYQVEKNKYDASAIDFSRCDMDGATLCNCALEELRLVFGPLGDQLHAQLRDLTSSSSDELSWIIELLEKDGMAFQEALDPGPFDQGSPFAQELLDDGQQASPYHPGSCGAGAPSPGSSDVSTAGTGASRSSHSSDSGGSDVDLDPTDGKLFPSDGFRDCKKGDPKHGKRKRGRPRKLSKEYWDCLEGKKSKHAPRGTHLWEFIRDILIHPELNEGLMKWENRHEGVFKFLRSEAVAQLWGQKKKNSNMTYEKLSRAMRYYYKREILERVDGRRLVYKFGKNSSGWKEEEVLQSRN
The settings on record: protein: recombinant; tags: N-terminal GST; dsDNA, one strand shown. The method, boiled down: as §1

For the next test, the target named is CRX (Homo sapiens, UniProt O43186 1-299). The following applies: protein: recombinant; tags: N-terminal GST; dsDNA, one strand shown. In outline: as §1
In another test the target is ETV1 (Homo sapiens, UniProt P50549 1-477). The following applies: protein: recombinant; tags: N-terminal GST; dsDNA, one strand shown. The method, boiled down: as §1
Chain of ETV1 (P50549 whole entry): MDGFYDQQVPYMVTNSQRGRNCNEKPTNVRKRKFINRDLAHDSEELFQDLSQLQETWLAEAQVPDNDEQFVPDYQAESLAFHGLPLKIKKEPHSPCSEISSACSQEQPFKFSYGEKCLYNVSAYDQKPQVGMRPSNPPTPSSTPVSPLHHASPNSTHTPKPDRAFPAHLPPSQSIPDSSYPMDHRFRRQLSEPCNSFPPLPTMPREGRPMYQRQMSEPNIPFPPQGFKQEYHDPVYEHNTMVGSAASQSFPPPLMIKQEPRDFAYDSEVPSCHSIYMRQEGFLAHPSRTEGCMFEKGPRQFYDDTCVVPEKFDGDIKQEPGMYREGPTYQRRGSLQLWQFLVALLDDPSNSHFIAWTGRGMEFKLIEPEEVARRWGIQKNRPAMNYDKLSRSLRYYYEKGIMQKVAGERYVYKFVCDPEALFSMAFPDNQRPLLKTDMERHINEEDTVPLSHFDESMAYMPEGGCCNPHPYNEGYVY

Chain of SPIB (Q01892 whole entry): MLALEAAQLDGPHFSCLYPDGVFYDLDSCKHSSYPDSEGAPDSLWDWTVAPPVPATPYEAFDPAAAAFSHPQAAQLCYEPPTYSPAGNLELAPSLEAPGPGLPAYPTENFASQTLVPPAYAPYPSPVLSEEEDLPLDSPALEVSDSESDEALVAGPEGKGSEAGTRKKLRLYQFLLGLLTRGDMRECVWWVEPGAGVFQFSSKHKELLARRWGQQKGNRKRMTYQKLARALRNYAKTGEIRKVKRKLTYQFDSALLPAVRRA
Chain of HSF1 (Q00613 whole entry): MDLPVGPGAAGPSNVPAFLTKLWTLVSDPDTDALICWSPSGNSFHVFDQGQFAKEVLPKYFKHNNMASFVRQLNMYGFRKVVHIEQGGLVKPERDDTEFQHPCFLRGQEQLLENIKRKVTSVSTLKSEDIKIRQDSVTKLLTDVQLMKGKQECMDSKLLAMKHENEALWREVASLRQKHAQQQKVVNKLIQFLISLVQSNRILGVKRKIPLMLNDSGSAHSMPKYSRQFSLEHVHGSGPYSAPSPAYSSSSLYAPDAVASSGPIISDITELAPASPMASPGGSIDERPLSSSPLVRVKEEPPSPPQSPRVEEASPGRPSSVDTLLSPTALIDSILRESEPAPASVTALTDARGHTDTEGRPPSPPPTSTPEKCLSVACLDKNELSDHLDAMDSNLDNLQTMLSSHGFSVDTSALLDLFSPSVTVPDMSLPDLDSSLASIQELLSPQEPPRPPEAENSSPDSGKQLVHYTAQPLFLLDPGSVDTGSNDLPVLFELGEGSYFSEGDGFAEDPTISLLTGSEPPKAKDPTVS
Chain of ELF1 (P32519 whole entry): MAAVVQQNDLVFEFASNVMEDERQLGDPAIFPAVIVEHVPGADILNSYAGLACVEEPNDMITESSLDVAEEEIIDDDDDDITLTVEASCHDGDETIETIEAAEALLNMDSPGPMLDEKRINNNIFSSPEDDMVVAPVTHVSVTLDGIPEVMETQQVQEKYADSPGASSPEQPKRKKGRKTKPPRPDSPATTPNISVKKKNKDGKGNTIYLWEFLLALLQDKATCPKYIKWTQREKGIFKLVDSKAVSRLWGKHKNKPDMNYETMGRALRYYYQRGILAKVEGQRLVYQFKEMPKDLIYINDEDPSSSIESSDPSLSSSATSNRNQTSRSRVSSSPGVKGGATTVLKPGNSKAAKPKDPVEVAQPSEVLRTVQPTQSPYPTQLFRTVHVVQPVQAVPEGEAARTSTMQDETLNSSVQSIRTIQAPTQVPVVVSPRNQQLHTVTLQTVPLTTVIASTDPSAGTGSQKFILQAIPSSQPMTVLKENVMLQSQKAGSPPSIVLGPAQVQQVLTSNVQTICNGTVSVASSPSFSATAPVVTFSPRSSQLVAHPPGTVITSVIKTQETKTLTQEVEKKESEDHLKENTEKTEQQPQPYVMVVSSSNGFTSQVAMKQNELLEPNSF
Chain of ELF4 (Q99607 whole entry): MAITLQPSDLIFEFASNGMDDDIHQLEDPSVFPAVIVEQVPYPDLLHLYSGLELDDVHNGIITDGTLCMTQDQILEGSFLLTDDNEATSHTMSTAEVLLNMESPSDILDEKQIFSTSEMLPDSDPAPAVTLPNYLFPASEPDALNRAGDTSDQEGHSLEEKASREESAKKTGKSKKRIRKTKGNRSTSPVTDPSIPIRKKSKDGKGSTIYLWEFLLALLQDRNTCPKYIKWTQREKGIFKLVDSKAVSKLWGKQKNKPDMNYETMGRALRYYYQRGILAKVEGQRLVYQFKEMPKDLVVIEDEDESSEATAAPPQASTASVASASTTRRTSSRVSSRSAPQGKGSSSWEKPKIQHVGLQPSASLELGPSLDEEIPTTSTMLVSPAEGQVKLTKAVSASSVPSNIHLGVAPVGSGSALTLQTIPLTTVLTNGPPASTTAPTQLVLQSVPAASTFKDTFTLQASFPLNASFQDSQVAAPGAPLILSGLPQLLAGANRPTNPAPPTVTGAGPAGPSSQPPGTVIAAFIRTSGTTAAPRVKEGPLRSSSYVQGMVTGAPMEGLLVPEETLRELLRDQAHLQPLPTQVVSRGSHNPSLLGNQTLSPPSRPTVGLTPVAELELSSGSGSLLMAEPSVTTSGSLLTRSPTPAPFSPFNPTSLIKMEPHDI
Chain of CRX (O43186 whole entry): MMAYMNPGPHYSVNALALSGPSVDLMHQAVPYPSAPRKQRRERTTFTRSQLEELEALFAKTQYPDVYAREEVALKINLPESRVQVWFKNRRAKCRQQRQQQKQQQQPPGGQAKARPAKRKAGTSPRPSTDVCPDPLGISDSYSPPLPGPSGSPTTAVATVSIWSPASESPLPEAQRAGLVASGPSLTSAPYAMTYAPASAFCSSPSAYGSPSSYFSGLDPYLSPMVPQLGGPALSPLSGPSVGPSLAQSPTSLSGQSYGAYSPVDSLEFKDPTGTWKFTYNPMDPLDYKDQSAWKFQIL
Chain of ETV5 (P41161 whole entry): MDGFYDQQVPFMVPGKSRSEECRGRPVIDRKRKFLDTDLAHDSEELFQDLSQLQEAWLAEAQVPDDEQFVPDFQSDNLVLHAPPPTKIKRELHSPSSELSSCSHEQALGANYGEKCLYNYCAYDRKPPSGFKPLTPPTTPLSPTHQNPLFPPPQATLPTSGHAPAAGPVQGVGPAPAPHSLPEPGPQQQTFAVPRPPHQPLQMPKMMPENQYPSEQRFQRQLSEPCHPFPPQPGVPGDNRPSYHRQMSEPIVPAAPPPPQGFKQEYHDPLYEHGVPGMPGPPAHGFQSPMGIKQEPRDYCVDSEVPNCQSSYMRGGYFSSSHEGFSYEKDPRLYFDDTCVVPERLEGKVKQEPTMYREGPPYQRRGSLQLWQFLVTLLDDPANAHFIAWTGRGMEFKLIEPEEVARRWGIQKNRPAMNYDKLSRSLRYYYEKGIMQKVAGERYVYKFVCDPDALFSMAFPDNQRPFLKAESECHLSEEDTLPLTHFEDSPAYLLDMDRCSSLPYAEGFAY

In the case of AGCCCT, the binding signal with FLI1 is 1.03 fold enrichment (6-mer frequency, TF over GST control); with ELK1, 1.14 fold enrichment (6-mer frequency, TF over GST control); with GABPA, 1.11 fold enrichment (6-mer frequency, TF over GST control); with ERG, 1.09 fold enrichment (6-mer frequency, TF over GST control); in the test with ELF1 it was 1.07 fold enrichment (6-mer frequency, TF over GST control); with EHF it was 1.18 fold enrichment (6-mer frequency, TF over GST control). Besides, the binding signal with SPI1 is 1.09 fold enrichment (6-mer frequency, TF over GST control); with SPIB, 1.14 fold enrichment (6-mer frequency, TF over GST control); with ELK3 it was 1.07 fold enrichment (6-mer frequency, TF over GST control); with FEV, 1.14 fold enrichment (6-mer frequency, TF over GST control); in the test with ETV5, 1.08 fold enrichment (6-mer frequency, TF over GST control); with HSF1, 1.09 fold enrichment (6-mer frequency, TF over GST control). Also, the binding signal is 1.25 fold enrichment (6-mer frequency, TF over GST control) with SPIC; 1.06 fold enrichment (6-mer frequency, TF over GST control) with ELF4; 1.14 fold enrichment (6-mer frequency, TF over GST control) with ELK4; 1.18 fold enrichment (6-mer frequency, TF over GST control) in the test with ETV2; 1.1 fold enrichment (6-mer frequency, TF over GST control) with ELF3; 1.25 fold enrichment (6-mer frequency, TF over GST control) with CRX. The binding signal in the test with ETV1 was 1.05 fold enrichment (6-mer frequency, TF over GST control).

The record behind these values is article PMC7862700, “An all-to-all approach to the identification of sequence-specific readers for epigenetic DNA modifications on cytosine”.
